The values below come from PubChem BioAssay (NCI).

Common to all, as to assay: NCI-60 one-dose screen, 48 h (100 = growth as untreated, 0 = no growth, -100 = all killed)
For one assay, the system named is NCI-H23 lung. The settings on record: 10 µM.
Another assay has as its system A549/ATCC NSCLC. The settings on record: 10 µM.
The next assay has as its system K-562 leukemia. The settings on record: 10 µM.
The subject of a further assay is MDA-MB-231 breast. The settings on record: 10 µM.
The test system of a further assay is SNB-75 CNS. To be noted: 10 µM.
The subject of the next assay is MOLT-4 leukemia. The settings on record: 10 µM.
The next assay has as its system HS 578T breast. To be noted: 10 µM.
The subject of another assay is SW-620 colon. The settings on record: 10 µM.
Another assay deals with HCC-2998 colon. To be noted: 10 µM.
In another assay the test system is MDA-MB-468 breast. The settings on record: 10 µM unless noted.
A further assay concerns PC-3 prostate. To be noted: 10 µM.
Another assay concerns SK-MEL-28 melanoma. The settings on record: 10 µM.
The next assay concerns UO-31 renal. The settings on record: 10 µM.
In a further assay the test system is SR leukemia. The settings on record: 10 µM.
The subject of the next assay is BT-549 breast. To be noted: 10 µM.
In the next assay the test system is KM12 colon. The settings on record: 10 µM.
In a further assay the test system is OVCAR-3 ovarian. To be noted: 10 µM.
In another assay the test system is ACHN renal. To be noted: 10 µM.
The next assay deals with CAKI-1 renal. The settings on record: 10 µM.

Molecules are shown by their SMILES. About 83,000 compounds went through this panel and 20% of them were active in at least one assay; those are over-represented in the sample as a whole.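 The endpoint reported here, percent growth, reads 100 for growth as untreated, 0 for no net growth and -100 for all cells dead.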 A number with no mark means an inactive call. Active and inactive are the calls of the source. How the source made its calls: active means growth percent below 10; inactive means the rest.

For `CC1=C(COCCOC(=O)c2ccc(S(=O)(=O)F)cc2)C2=C(C)C3(CC3)[C@@](C)(O)C(=O)C2=C1`, the growth in the assay with NCI-H23 lung is -85.6% (active); in the assay with A549/ATCC NSCLC it was 4.56% (active); with K-562 leukemia it was 32.6%; in the assay with MDA-MB-231 breast, -27.2% (active); in the assay on SNB-75 CNS, -15.9% (active); in the assay with MOLT-4 leukemia, 36%. In addition, the growth was -12.9% (active) in the assay on HS 578T breast, 62.3% in the assay on SW-620 colon, -83.5% (active) in the assay with HCC-2998 colon and -87.5% (active) with MDA-MB-468 breast.

On to `C#CC[Se]C(=O)c1ccc2n[se]nc2c1`, for which the growth is 77% with NCI-H23 lung; 59.7% with A549/ATCC NSCLC; 4.82% (active) in the assay on K-562 leukemia; 39.6% with PC-3 prostate; 79.4% in the assay with SK-MEL-28 melanoma; 22.6% with UO-31 renal. Also, the growth is 22.9% in the assay with MOLT-4 leukemia; 3.84% (active) in the assay on SR leukemia; 52.1% in the assay with BT-549 breast; 95.8% with HCC-2998 colon; 95.2% with KM12 colon; 25.9% in the assay with MDA-MB-468 breast.

`COC(=O)c1ccc(-n2cc(CCCN(CCNc3ccnc4cc(Cl)ccc34)C(=O)CCC(=O)O[C@@H]3O[C@@H]4OC5(C)CC[C@H]6[C@H](C)CC[C@@H]([C@H]3C)[C@@]46OO5)nn2)cc1`: the growth in the assay with NCI-H23 lung is 40.4%; with A549/ATCC NSCLC, 44.4%; in the assay with K-562 leukemia, 5.64% (active); with MDA-MB-231 breast, 62.8%; in the assay with SNB-75 CNS it was 67.3%; in the assay on SK-MEL-28 melanoma, 16.3%. The growth in the assay with MOLT-4 leukemia is -13.5% (active); in the assay on SR leukemia, -10% (active); in the assay on OVCAR-3 ovarian it was 43.4%; in the assay with HS 578T breast, 49.6%; with BT-549 breast, 43.2%; in the assay with SW-620 colon, 31.6%. The growth was 49.5% in the assay on HCC-2998 colon and 33.3% with MDA-MB-468 breast.

As to `CC[C@]12C=CCN3CC[C@@]4(c5ccc(OC)cc5N(C)[C@H]4[C@@](O)(C(=O)OC)[C@@H]1OC(=O)CCCC[P+](c1ccc(OC)cc1)(c1ccc(OC)cc1)c1ccc(OC)cc1)[C@@H]32`, the growth with NCI-H23 lung was -90.7% (active); with A549/ATCC NSCLC, -83.7% (active); in the assay on K-562 leukemia, 1.01% (active); in the assay with MDA-MB-231 breast, -97.4% (active); with MOLT-4 leukemia, -26.2% (active); with SR leukemia, 23.2%. Moreover, the growth in the assay on OVCAR-3 ovarian was -71.8% (active); with HS 578T breast, -67.5% (active); in the assay with SW-620 colon, -88.7% (active); in the assay on MDA-MB-468 breast it was -92.7% (active).

With `COCCOCCOCCOc1ccc(-n2cc(-c3ccc(O[C@H]4O[C@@H]5OC6(C)CC[C@H]7[C@H](C)CC[C@@H]([C@H]4C)[C@@]57OO6)cc3)nn2)cc1`, the growth is 27.2% with NCI-H23 lung; 60.1% with A549/ATCC NSCLC; 28.6% with K-562 leukemia; 79.9% in the assay with MDA-MB-231 breast; 28% in the assay on PC-3 prostate; 17.4% in the assay on ACHN renal. Moreover, the growth with CAKI-1 renal was 25%; in the assay on MOLT-4 leukemia it was 21.2%; in the assay with SR leukemia, 33.8%; with OVCAR-3 ovarian, 46%; in the assay on HS 578T breast it was 43.9%; with SW-620 colon, 27.7%. In the assay on MDA-MB-468 breast, the growth is 13.3%.

Consider `C[C@H]1[C@@H](Oc2ccc(-c3cn(-c4ccnc5cc(Cl)ccc45)nn3)cc2)O[C@@H]2OC3(C)CC[C@H]4[C@H](C)CC[C@@H]1[C@@]24OO3`, for which the growth was 28.4% with NCI-H23 lung; 35.2% in the assay with A549/ATCC NSCLC; 22.2% with K-562 leukemia; 49.4% in the assay with MDA-MB-231 breast; 61.6% in the assay on SNB-75 CNS; 33.3% with SK-MEL-28 melanoma. Moreover, the growth was 17.5% in the assay on MOLT-4 leukemia; 12.2% in the assay on SR leukemia; 32.5% in the assay with HS 578T breast; 27% in the assay on SW-620 colon; 36.9% in the assay with MDA-MB-468 breast.

Consider `CC[C@]12C=CCN3CC[C@@]4(c5ccc(OC)cc5N(C)[C@H]4[C@@](O)(C(=O)OC)[C@@H]1OC(=O)CCCC[P+](C1CCCCC1)(C1CCCCC1)C1CCCCC1)[C@@H]32`, for which the growth in the assay on NCI-H23 lung is -9.66% (active); with A549/ATCC NSCLC, 11.6%; with K-562 leukemia, 7.48% (active); with MDA-MB-231 breast, -92.8% (active); in the assay with PC-3 prostate, 3.69% (active); in the assay with MOLT-4 leukemia, -5.16% (active). Also, the growth was 19.5% with SR leukemia, -35% (active) in the assay with HS 578T breast and 2.08% (active) with SW-620 colon.

Consider `COCCOCCOCCOc1ccc(-n2cc(CCCN(CCNc3ccnc4cc(Cl)ccc34)C(=O)CCC(=O)O[C@@H]3O[C@@H]4OC5(C)CC[C@H]6[C@H](C)CC[C@@H]([C@H]3C)[C@@]46OO5)nn2)cc1`, for which the growth in the assay with NCI-H23 lung was 47.9%; with A549/ATCC NSCLC, 46.1%; with K-562 leukemia, 17.2%; with MDA-MB-231 breast, 73.5%; with SNB-75 CNS, 57.6%; with SK-MEL-28 melanoma, 53.1%. In addition, the growth is 47.1% in the assay on ACHN renal; 7.21% (active) with MOLT-4 leukemia; -5.07% (active) in the assay with SR leukemia; 35.3% in the assay with OVCAR-3 ovarian; 34.9% in the assay on HS 578T breast; 4.88% (active) in the assay with BT-549 breast. Also, the figures for the growth in the assay on SW-620 colon and in the assay with MDA-MB-468 breast were 30% and 44.9%, respectively.

On to `O=C(/C=C/c1ccco1)c1nc2ccccc2n1Cc1ccc(F)cc1`, for which the growth in the assay on NCI-H23 lung is 65.2%; in the assay with K-562 leukemia, 20.7%; in the assay with SNB-75 CNS, 28.7%; in the assay on PC-3 prostate, 65.6%; with UO-31 renal, 46.8%; with CAKI-1 renal, 57.6%. Also, the growth was 6.46% (active) in the assay on MOLT-4 leukemia; 23.6% in the assay with SR leukemia; 59.7% in the assay on BT-549 breast; 57% in the assay on HCC-2998 colon; 50.8% with KM12 colon; 24% with MDA-MB-468 breast.

On to `CC12OOC(C)(OO1)C2CCC(=O)NCCNc1ccnc2cc(Cl)ccc12` (stereo not drawn), for which the growth in the assay with NCI-H23 lung is 92.6%; in the assay with K-562 leukemia it was 39.4%; in the assay with MDA-MB-231 breast, 96.6%; in the assay with UO-31 renal, 76.1%; in the assay on CAKI-1 renal, 78.2%; with MOLT-4 leukemia, 98.6%. The growth with SR leukemia was 21.4%; in the assay on HS 578T breast it was 99.8%; with SW-620 colon it was 80.6%; in the assay on KM12 colon it was 101%; in the assay with MDA-MB-468 breast it was 82.7%.

In the case of `O=C(NC([Se])=NC1CCCCC1)c1ccccc1`, the growth is 19% in the assay on NCI-H23 lung; 59.2% in the assay with K-562 leukemia; 17.8% with SNB-75 CNS; 51.3% in the assay with PC-3 prostate; 33.3% in the assay with SK-MEL-28 melanoma; 6.45% (active) with UO-31 renal. Also, the growth was 34.5% in the assay with ACHN renal; 32.4% in the assay with CAKI-1 renal; 57.4% in the assay with MOLT-4 leukemia; 51.4% in the assay with SR leukemia; 62.8% with HCC-2998 colon; 55% in the assay on MDA-MB-468 breast.
